Among all 350,000 compounds or so, about 1,600 (0.46%) were called active. Shown is part of a subset that was picked to be rich in actives. Values without a mark were called inactive.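 Rule for the calls: active = activation of at least 50%, plus an integration ratio under a set limit after plate pattern correction; inactive = the rest.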
tested on: CRF-binding protein / CRF receptor 2 complex (human); experiment: activators of CRF-R2 with CRF-BP – cell-based, HEK293, calcium dye fluorescence, uHTS, primary screen (AID 588473); details: calcium dye fluorescence (FLIPR), at 13.2 µM, active compounds read high, percent of saturating CRF peptide response;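 note: plate controls were neutral control wells without compound for no effect and CRF at EC100 for full effect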

Compound	activation
COc1ccc(C)cc1N(CC(=O)N1CCCC1)S(=O)(=O)c1ccccc1	-0.01%
CN(C)S(=O)(=O)c1ccc(C(=O)NCC2(N3CCOCC3)CCCCC2)cc1	0.88%
Cc1noc(C)c1COc1ccc(C(=O)NCCOc2ccccc2)cc1	3.12%
CCOc1ccc2nc(NCCNC(=O)C(C)(C)C)c(C)cc2c1	0.31%
CC(C)C(=O)NC(=S)Nc1ccccc1F	-2.1%
CCOC(=O)Cc1cc(=O)[nH]c(=O)[nH]1	-0.34%
CC(C)CCNC(=O)CC1C(=O)N(Cc2ccccc2)C(C)c2nc3ccccc3n21 (centres undefined)	-1%
COc1ccc(C)cc1NC(=O)CSc1nc(SC)ns1	-0.91%
CCC(=O)N1CCc2cc(Br)c(S(=O)(=O)NCCN3CCCCC3CC)cc21 (centres undefined)	-1.55%
Cc1cnc(C(=O)Oc2cccc(Cl)c2Cl)cn1	-0.24%
CC(C(=O)NC1CCS(=O)(=O)C1)N1C(=O)/C(=C/c2ccc(Cl)cc2)SC1=S (centres undefined)	0.11%
O=C(COc1ccc(S(=O)(=O)N2CCCC2)cc1[N+](=O)[O-])N1CCCCC1	-0.47%
COc1cc(OC)cc(C(=O)N[C@H](C(=O)OCC(=O)NC(C)c2ccccc2)C(C)C)c1 (some centres undefined)	102% (active)
Cn1c2c(c(=O)n(C)c1=O)CN(Cc1ccco1)CN2	2.8%
C[C@H]1CN([C@@H](C)CO)C(=O)Cc2cc(NC(=O)Cc3ccccc3)ccc2O[C@H]1CN(C)S(=O)(=O)c1cccs1	0.76%
COc1ccccc1CNC(=O)C1CCCN(S(=O)(=O)c2cccc3cccnc23)C1 (centres undefined)	-0.51%
C/C(CC(=O)NC(C)(C)C)=N\NC(=O)c1ccco1	-2.93%
CCCS(=O)(=O)N1CCC(C(=O)NCCc2ccc(OC)c(OC)c2)CC1	-0.54%
COC(=O)c1cc(C(=O)OCC(=O)Nc2cc(C)on2)cc([N+](=O)[O-])c1	-3.69%
Cc1ccc(CNC(=O)c2cccc3c2C(=O)c2ccc(N4CCC(C)CC4)cc2S3(=O)=O)cc1	56.2% (active)

Compound	activation
Cc1ccccc1Cn1nc(C)c(NC(=O)C(F)(F)F)c1C	-0.93%
COc1cc(OC)c(-n2cc(-c3ccc(Cl)cc3)[nH]c2=O)cc1Cl	180% (active)
COc1ccc(C2CC(c3cccs3)Nc3nnnn32)cc1 (centres undefined)	-1.43%
CCCCN1C(=O)C(CC(=O)NCc2cccs2)CC(C(=O)N2CCOCC2)=C1C (centres undefined)	-1.86%
CCOc1cc(C=NNC(=O)CCCC(=O)NN=Cc2ccc(O)c(OCC)c2)ccc1O	-2.14%
COc1cccc2cc(C(N)=O)/c(=N\NC(=O)c3ccccc3)oc12	-2.1%
C=CCn1c(=O)c2ccccc2n2c(SCC(=O)N3CCCc4ccccc43)nnc12	75.3% (active)
CC(OC(=O)CCCOc1ccccc1)C(=O)Nc1ccc(Cl)cn1 (centres undefined)	-1.67%
COc1ccc(Cl)cc1-n1c(=S)sc2c(=O)n(-c3ccc(F)cc3)c(SCC(=O)O)nc21	-1.84%
Cc1cccn2c(=O)c3cc(C(=O)NCCN4CCOCC4)c(=N)n(Cc4cccnc4)c3nc12	-0.12%
CCOC(=O)c1c(NC(C)=O)sc2c(O)c(Br)ccc12	1.34%
O=C(O)CSc1nccc2ccccc12	-1.24%
O=C(CCCN=C1NS(=O)(=O)c2ccccc21)OCC(=O)c1ccc(F)c(F)c1	62% (active)
CC(=O)Nc1ccc(OC(=O)COc2ccc(Br)cc2)cc1	0.61%
CCc1ccc2oc(-c3ccc(N)cc3)nc2c1	0.69%
CCOc1ccccc1N1CN(Cc2ccccc2)CNC1=S	-0.43%
OC(COCCC12CC3CC(CC(C3)C1)C2)CN1CCCCC1 (centres undefined)	0.79%
O=C(/C=C/c1ccc(N2CCOCC2)cc1)c1ccccc1	89.1% (active)
COc1ccccc1C(=O)NCCC(=O)NC(C)CCc1ccccc1 (centres undefined)	0.39%
O=C1NC(Nc2nc3ccccc3s2)(C(F)(F)F)C(=O)N1C1CCCCC1 (centres undefined)	-0.92%

Compound	activation
NS(=O)(=O)c1ccc(NC(=O)COC(=O)c2c3c(nc4ccccc24)/C(=C\c2ccc4c(c2)OCO4)CCC3)cc1	0.53%
COCCCNC(=S)N(CCN(C)C)Cc1cc2cc3c(cc2[nH]c1=O)OCCO3	0.16%
O=[N+]([O-])c1cc(Br)c(O)c(/C=N/Nc2nc3ccccc3s2)c1	82.8% (active)
Cc1nn(CC(=O)NC2CCCCC2)c(=O)c2cccn12	-0.23%
C=CCC1=C/C(=C\c2c(N)n3nc(CC(=O)N4CCOCC4)sc3nc2=O)C=C(OC)C1=O	83.2% (active)
CC(Nc1ccc([N+](=O)[O-])cc1[N+](=O)[O-])c1ccccc1 (centres undefined)	-3.71%
COc1cc(C)ccc1OCC(=O)OCC(=O)c1ccc[nH]1	2.06%
Cc1ccc(C(CC(=O)O)NC(=O)c2ccc(S(=O)(=O)N3CCCC3)cc2)cc1 (centres undefined)	0.98%
CCOc1ccc(C2=CC(c3ccccc3)n3ncnc3N2)cc1 (centres undefined)	53.1% (active)
CCN1/C(=C\c2ccc3ccccc3[n+]2CC)Sc2cc(C)ccc21	200% (active)
CC(=O)Nc1ccc(C(=O)NNC(=O)CCCCC(=O)NNC(=O)c2ccc(NC(C)=O)cc2)cc1	-1.83%
CSc1cccc(NC(=O)CN2C(=O)COc3ccc(S(=O)(=O)N4CCOCC4)cc32)c1	-1.06%
COc1cc(C)c(C)cc1S(=O)(=O)N1CCCc2ccccc21	53.4% (active)
CC(NC(=O)c1ccc(Cl)cc1)C(=O)N1CCCCC1 (centres undefined)	0.19%
COc1ccc2c(c1)SC(C)CC2=O (centres undefined)	-0.7%
COc1cc(-c2nnc(NC(=O)CS(=O)(=O)c3ccc(Cl)cc3)o2)cc(OC)c1OC	3.74%
N#Cc1c(C(F)(F)F)cc(-c2ccc(Cl)cc2)nc1SCC(=O)O	0.45%
COc1ccc(C(=O)NC(=S)NC2CCCCC2)cc1	1.07%
C=CCOc1ccc(C2/C(=C(\O)c3c(C)[nH]c(C(=O)OC)c3C)C(=O)C(=O)N2CCN(C)C)cc1 (centres undefined)	-2.8%

From PubChem BioAssay AID588473 (Sanford-Burnham Center for Chemical Genomics, 2011)
